Test results: PubChem BioAssay AID524 (The Scripps Research Institute Molecular Screening Center, 2006)
Out of some 65,000 compounds screened, about 95 (0.1%) were called active. Shown is part of a subset that was picked to be rich in actives. A number with no mark means an inactive call.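 Rule for the calls: active = inhibition above the screen-wide mean inhibition plus 3 SD (cut at about 21% in these data); inactive = the rest.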

Target: cAMP-dependent protein kinase catalytic subunit alpha (Homo sapiens) (UniProt P17612)
Test: PKA catalytic subunit kinase inhibition – biochemical, ATP-depletion luminescence, Kemptide substrate, primary screen (AID 524)
Settings: PKA Kemptide phosphorylation, Kinase-Glo ATP luminescence; at 6 µM; stronger effect = higher value

Going from `COc1ccc(C)c2sc(=NC(=O)c3ccc(C#N)cc3)n(C)c12` to `N#Cc1ccc(COC(=O)Cn2nnc(-c3ccccc3)n2)cc1`, the inhibition rises from 3.2% to 10.9%.

First: CN(C(=O)c1ccno1)c1nnc(-c2cccnc2)s1
Second: CN(C(=O)c1ccccn1)c1nnc(-c2ccccn2)s1
The inhibition of the first is higher: 2.6% for the first, -0.9% for the second.

Compared with `CC(C)N(C(=O)Cn1c(SCC(=O)N2CCN(c3ccccc3)CC2)nc2ccccc21)C(C)C`, `Cc1cc2ccccc2n2c(SCC(=O)N3CCN(C(=O)c4ccco4)CC3)nnc12` is higher in inhibition: 7.5% for the first, 8.5% for the second.

Compared with `Cc1cc(C)cc(NC(=O)C2CCN(c3nc(C)cc(C)n3)CC2)c1`, `Cc1nc(C)c(C(=O)Nc2cccc(C)c2C)o1` is lower in inhibition: 6.7% for the first, -2.6% for the second.

First: O=C(CSc1nnc(-c2ccccn2)n1-c1ccccc1)Nc1ccc2c(c1)OCO2
Second: Cn1c(SCC(=O)Nc2cccc(NC(=O)c3cccs3)c2)nnc1-c1ccncc1
The inhibition of the first is lower: 5.1% for the first, 12.7% for the second.

Going from `Cc1ccn2cc(C(=O)NC3CCN(Cc4ccccc4)CC3)nc2c1` to `O=C(NCCC1=CCCCC1)C1CCN(Cc2cnn(-c3ccccc3)c2-n2cccc2)CC1`, the inhibition rises from 4.5% to 6.6%.

First: Nc1nc(SCCOc2ccccc2)n[nH]1
Second: CCCOc1ccc(-c2nc(N)n[nH]2)cc1
The inhibition of the first is higher: 11.5% for the first, -2.2% for the second.

Going from `O/N=C(\c1ccc2c(c1)OCCO2)C1CCCCC1` to `O=C(COC(=O)c1ccc2c(c1)OCCO2)NCc1ccccc1`, the inhibition rises from -0.4% to 5.2%.

Compared with `Cc1cc(/C=N/n2cnnc2)c(C)n1-c1cccc(C(=O)O)c1`, `Cc1cc(C(=O)OCC(=O)NCc2ccco2)c(C)n1-c1ccccc1` is lower in inhibition: 7.1% for the first, 0.4% for the second.

Going from `COc1ccc(-c2cc3ccc(OCc4nn[nH]n4)cc3oc2=O)cc1` to `CC(=O)Cc1nsc(NC(=O)c2ccc(COc3ccc(C)cc3)o2)n1`, the inhibition rises from 6.3% to 11.4%.

Going from `CCc1cc(Br)ccc1NC(=O)C1CCCO1` (centres undefined) to `C/C(=C\C(=O)c1ccc(Br)cc1)N1CCCCC1`, the inhibition falls from 12.3% to 0.7%.

Compared with `Cc1cc(C(=O)CC#N)c(C)n1CC(F)(F)F`, `COc1ccc2c(c1)OC(O)(C(F)(F)C(F)F)CC2=O` (centres undefined) is lower in inhibition: 6% for the first, 4.1% for the second.

First: C=CCNc1nc(C)nc(OC)n1
Second: COc1ccc(NC(=O)c2c(C)oc3c2CCCC3)cc1
The inhibition of the first is lower: 4.4% for the first, 4.6% for the second.

First: Cc1nc(N2CCN(c3ncccn3)CC2)c2oc3ccccc3c2n1
Second: Cn1c(=O)c(C(=O)Nc2ncccn2)c(O)c2ccccc21
The inhibition of the first is higher: 8.8% for the first, -3.8% for the second.

First: CCOc1ncccc1C(=O)OCc1cn2cc(Cl)ccc2n1
Second: CC(=O)Nc1ccc(-c2cn3cccnc3n2)cc1
The inhibition of the first is higher: 8.2% for the first, 3.9% for the second.

Going from `COc1ccc(CCN=C2SCC(=O)N2C)cc1OC` to `COc1ccc(OC)c2[nH]c(=O)c(CCNC(=O)C(C)(C)C)cc12`, the inhibition falls from 5.5% to 2.9%.

First: Fc1ccccc1OCCCCn1cncn1
Second: CCCCNc1nc2c(c(=O)[nH]c(=O)n2C)n1CCOc1ccccc1
The inhibition of the first is higher: 2.8% for the first, -1.2% for the second.

Compared with `CN(CC(=O)NC1CCCCC1)S(=O)(=O)c1ccc(Br)s1`, `CC(C)C(C(=O)NC1CCCCC1)N(CC1CCCO1)C(=O)CNS(=O)(=O)c1ccc(F)cc1` (centres undefined) is higher in inhibition: 4% for the first, 4.8% for the second.

Going from `COCCNC(=S)c1ccc(OC)cc1` to `COCCCNC(=O)c1ccc(CNS(=O)(=O)c2ccc(NC(C)=O)cc2)cc1`, the inhibition falls from 5.8% to -2.5%.

First: Cn1cccc1C(=O)NC(=O)COC(=O)Cc1coc2ccc3ccccc3c12
Second: CC(C)C(=O)Nc1c(C(=O)c2ccc(F)cc2)oc2ccccc12
The inhibition of the first is higher: 5.5% for the first, 2.9% for the second.

Compared with `CCOc1ccc(NC(=O)N(CCC(C)C)C(C)c2ccco2)cc1` (centres undefined), `COc1cccc2cc(C(C)N(CCCN3CCOCC3)C(=O)Nc3ccc(Cl)cc3)oc12` (centres undefined) is lower in inhibition: 4.9% for the first, 0.5% for the second.

Going from `CCCC(NC(=O)c1ccccc1)c1nc2ccccc2n1Cc1ccc(C(=O)OC)o1` (centres undefined) to `Cn1c(=O)[nH]c(=O)c2c1nc(CN1CCN(c3ccccc3F)CC1)n2CCc1ccccc1`, the inhibition falls from 9.3% to 1.4%.

First: Cc1ccc(Cc2cncc(O)c2)cc1S(=O)(=O)O
Second: Cc1ccc2c(c1)C(O)(CC(=O)c1cccnc1)C(=O)N2 (centres undefined)
The inhibition of the first is lower: -3.1% for the first, 6% for the second.

Compared with `Cc1ccc(C)c(NC(=O)CSc2nnc(Cc3cccn3C)n2-c2ccc(F)cc2)c1`, `CCn1c(SCC(=O)Nc2cccc(F)c2)nnc1-c1cc2cc(Br)ccc2o1` is higher in inhibition: 7.2% for the first, 10.1% for the second.

Going from `COc1cccc(N2CC(C(=O)Nc3c(C)cccc3C)CC2=O)c1` (centres undefined) to `COc1ccc(CN2CC(C(=O)NCCN3CCN(c4ccccc4F)CC3)CC2=O)cc1` (centres undefined), the inhibition falls from 4.7% to -0.3%.

First: CCOC(=O)C1=C(C)NC(=O)N(C(C)=O)C1c1ccc(Cl)cc1 (centres undefined)
Second: CC(NC(=O)c1ccc(Cl)cc1)C(=O)N1CCCCC1 (centres undefined)
The inhibition of the first is higher: 9.6% for the first, 8.7% for the second.

`CN(C)S(=O)(=O)c1ccc(Oc2ccc(S(=O)(=O)N(C)C)cc2)cc1` and `CCN(c1ccccc1)S(=O)(=O)c1ccc(N)cc1` are the same in inhibition: 9% for the first, 9% for the second.

First: O=C(Cc1cccs1)N1CCCC(c2nc(-c3ccc(S(=O)(=O)N4CCCC4)cc3)no2)C1 (centres undefined)
Second: CCN(Cc1ccncc1)C(=O)c1cccc(S(=O)(=O)N2CCOCC2)c1
The inhibition of the first is higher: 8.4% for the first, -8.8% for the second.

First: CCCCCCn1c(SCC(=O)c2ccccc2)nc2c1c(=O)[nH]c(=O)n2C
Second: CCCCn1c(SCC(=O)N2CCC(C(=O)OCC)CC2)nc2cc(S(N)(=O)=O)ccc21
The inhibition of the first is higher: 7.8% for the first, 2.4% for the second.

Compared with `O=C1c2ccccc2C(Nc2ccc3c(c2)OCCO3)N1Cc1ccco1` (centres undefined), `O=C1NC(c2cc3c(cc2Cl)OCO3)Oc2ccccc21` (centres undefined) is lower in inhibition: -9.3% for the first, -12.4% for the second.

Going from `COc1ccccc1Cn1c(=S)[nH]c2cc(C(=O)N3CCN(C)CC3)ccc2c1=O` to `O=c1c2ccccc2[nH]c(=S)n1CCN1CCC(=C(c2ccc(F)cc2)c2ccc(F)cc2)CC1`, the inhibition falls from 4.3% to -4.7%.

Going from `Cc1cc(C)c(C#N)c(SCc2ccc3c(c2)OCO3)n1` to `O=S(=O)(NCc1ccc2c(c1)OCO2)c1cccc2nsnc12`, the inhibition falls from 7.3% to 5.1%.

First: Cc1cccc(N2CCN(C(=O)C3CCN(S(=O)(=O)c4cnc[nH]4)CC3)CC2)c1C
Second: O=C(CN1CCN(C2CCCCC2)CC1)Nc1ccccc1N1CCCCC1
The inhibition of the first is higher: 9.6% for the first, 1.9% for the second.

First: O=C(CSc1nnc(-c2ccoc2)o1)N1CCOCC1
Second: CS(=O)(=O)N(CC(=O)N1CCOCC1)c1ccc2c3c(cccc13)CC2
The inhibition of the first is lower: -16.1% for the first, 10.1% for the second.

First: O=C(O)Cc1ccc(NC(=O)C2CCCCC2C(=O)O)cc1 (centres undefined)
Second: CSc1ccc(NC(=O)N2CC(C)OC(C)C2)cc1 (centres undefined)
The inhibition of the first is lower: 9.2% for the first, 10.1% for the second.

First: CC1=NC2(CCCc3c2no[n+]3[O-])N(O)C1(C)C (centres undefined)
Second: Cc1nc(NC(=O)C23CCC(C)(C(=O)O2)C3(C)C)sc1C (centres undefined)
The inhibition of the first is lower: -8% for the first, 1.8% for the second.

First: c1ccc(CCc2nc(-c3ccncc3)no2)cc1
Second: O=C(Nc1nc(-c2ccc3c(c2)OCO3)cs1)c1ccncc1
The inhibition of the first is higher: 6.7% for the first, -1.3% for the second.

Compared with `Cc1ccc(S(=O)(=O)N2CCOCC2)cc1C(=O)NCc1ccc(F)cc1`, `Cc1ccccc1C(=O)NCCN=C1NS(=O)(=O)c2ccccc21` is higher in inhibition: 8.8% for the first, 11.6% for the second.

First: COc1cc2[nH]c(=S)n(CCN3CCCCC3C)c(=O)c2cc1OC (centres undefined)
Second: CN1C(=O)c2ccccc2C(C(=O)NCCCN2CCCC2)C1c1c[nH]c2ccccc12 (centres undefined)
The inhibition of the first is lower: -5% for the first, 2.4% for the second.

Going from `O=C(Cn1c(=O)n(Cc2ccco2)c(=O)c2ccccc21)NCC1CCCO1` (centres undefined) to `O=c1c2ccccc2nnn1CSc1nc2sc3c(c2c(=O)n1CC1CCCO1)CCC3` (centres undefined), the inhibition falls from 7.1% to 6.1%.

Going from `COc1ccc(C(c2nnnn2Cc2cccs2)N2CCN(c3ccccc3)CC2)cc1OC` (centres undefined) to `COc1ccc(OC)c2sc(NC(=O)C3COc4ccccc4O3)nc12` (centres undefined), the inhibition falls from 7.6% to 5.1%.

First: CCCOc1ccc(Cn2c(O)cc(=O)[nH]c2=O)cc1
Second: CCOc1ccc(NC(=O)CSc2nc3c(c(=O)n2-c2ccccc2OC)SCC3)cc1
The inhibition of the first is higher: 7.5% for the first, -2.3% for the second.

Compared with `O=C(Nc1cccnc1)c1noc2c1CCCCC2`, `O=C(C1CC1)N1CCN=C1SCc1ccc(Cl)cc1` is higher in inhibition: -2.8% for the first, 6.8% for the second.

First: O=C1c2ccccc2C(=O)N1c1ccccc1S(=O)C(F)(F)F (centres undefined)
Second: Cc1cccc(CC(=O)Nc2c3c(nn2-c2cccc(Cl)c2)CS(=O)C3)c1 (centres undefined)
The inhibition of the first is lower: -0.9% for the first, 9.5% for the second.

Going from `COc1ccc2c(CC(=O)Nc3nnc(C4CC4)s3)coc2c1` to `CC1CCCCC1NC(=O)CSc1nnc(N)s1` (centres undefined), the inhibition falls from 10.2% to 5.7%.

First: C=CCNC(=O)C12CC3CC(C1)CC(C(=O)NCC=C)(C3)C2
Second: CCOC(=O)C1CCN(C(=O)Cn2cc(C#N)c3ccccc32)CC1
The inhibition of the first is lower: -3.4% for the first, 4.3% for the second.

Going from `N#Cc1nc(COc2ccc(Cl)cc2)oc1N1CCCC1` to `Brc1cccc(-c2nnc3n2CCC3)c1`, the inhibition rises from -3% to 0.9%.

First: c1ccc(CCn2nnnc2CN2CCN(C3CCCC3)CC2)cc1
Second: NC(=O)CCCC1=NS(=O)(=O)c2ccccc2N1
The inhibition of the first is lower: -3.2% for the first, 5.7% for the second.

Work on `CCCn1c(SCC(=O)Nc2c(C)cccc2C)nnc1C(C)C` yielded an inhibition of 4.9%.

For `CN(C(=O)COc1ccccc1)c1nnc(-c2ccncc2)s1`, the inhibition was 29.1% (active).
With `O=C(Nc1nc(-c2ccncc2)cs1)C1COc2ccccc2O1` (centres undefined) the inhibition was 103% (active).
